Source: PubChem BioAssay (NCATS)
Records with an inconclusive call do not appear. Active and inactive are the calls of the source. Unless noted, the call rests on the fitted dose curve.

Assays:
[1] = target: Androgen receptor (Homo sapiens) (UniProt P10275); assay: qHTS assay for small molecule agonists of androgen receptor signaling (AID 588515; active means well fitted curve in the direction sought with a large enough effect in the signal ratio, with a control signal flat; the % refers to the signal ratio; further: on the % scale 0 is the no-effect control and ±100 the full control effect); settings: AR-UAS-bla HEK293, beta-lactamase ratio, agonist 16 h; activation: stronger effect = higher value
Androgen receptor (Homo sapiens), sequence (P10275 whole entry, looked up): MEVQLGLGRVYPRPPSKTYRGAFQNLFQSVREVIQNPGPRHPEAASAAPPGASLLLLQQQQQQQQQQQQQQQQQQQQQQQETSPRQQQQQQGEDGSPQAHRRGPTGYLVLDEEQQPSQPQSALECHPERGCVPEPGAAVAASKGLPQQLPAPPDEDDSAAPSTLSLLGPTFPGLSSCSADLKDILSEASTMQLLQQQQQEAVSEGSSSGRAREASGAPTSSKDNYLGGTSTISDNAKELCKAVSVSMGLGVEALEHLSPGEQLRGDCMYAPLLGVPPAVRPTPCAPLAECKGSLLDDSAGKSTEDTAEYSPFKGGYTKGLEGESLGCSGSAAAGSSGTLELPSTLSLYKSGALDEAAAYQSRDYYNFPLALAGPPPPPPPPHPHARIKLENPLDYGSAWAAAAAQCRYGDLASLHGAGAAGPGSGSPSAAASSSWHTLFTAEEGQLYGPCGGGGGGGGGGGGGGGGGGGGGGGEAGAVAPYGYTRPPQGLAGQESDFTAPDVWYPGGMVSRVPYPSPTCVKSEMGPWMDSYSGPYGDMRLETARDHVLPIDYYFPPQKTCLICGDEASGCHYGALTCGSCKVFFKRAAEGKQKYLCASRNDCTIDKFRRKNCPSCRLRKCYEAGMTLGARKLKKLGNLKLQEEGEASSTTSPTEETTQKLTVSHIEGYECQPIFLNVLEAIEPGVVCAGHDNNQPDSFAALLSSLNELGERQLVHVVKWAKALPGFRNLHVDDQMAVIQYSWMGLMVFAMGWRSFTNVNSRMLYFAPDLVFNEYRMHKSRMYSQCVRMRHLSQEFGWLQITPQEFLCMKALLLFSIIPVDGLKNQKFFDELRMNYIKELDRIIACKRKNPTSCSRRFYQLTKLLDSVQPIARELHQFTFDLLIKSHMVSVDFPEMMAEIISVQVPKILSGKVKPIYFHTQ
How it was run: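 Stimulation of an AR-responsive β-lactamase reporter in GripTite HEK293 cells was measured after 16 h compound exposure at 37 °C, via CCF4 fluorescence after 2 h RT. EC50 from Hill fits, normalized to R1881 at 30 nM.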

[2] = target: Androgen receptor (Homo sapiens) (UniProt P10275); assay: qHTS assay for small molecule antagonists of androgen receptor signaling (AID 588516; active means well fitted curve in the direction sought with a large enough effect in the signal ratio, with a control signal flat, not every such curve was filed as active; the % refers to the signal ratio; further: on the % scale 0 is the no-effect control and ±100 the full control effect)
How it was run: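 Antagonist mode: inhibition of R1881-stimulated (10 nM final) bla reporter in GeneBLAzer AR HEK 293 cells, 16 h at 37C, compounds titrated. IC50 and efficacy from Hill-equation fits of 405/460–530 nm FRET ratios.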

[3] = target: Glucocorticoid receptor (Homo sapiens) (UniProt P04150); assay: qHTS assay for small molecule antagonists of glucocorticoid receptor signaling (AID 588533; active means well fitted inhibition curve with a large enough effect in the signal ratio, with a control signal flat, not every such curve was filed as active; the % refers to the signal ratio;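 further: cells stimulated with 2 nM dexamethasone as agonist; on the % scale 0 is the no-effect control and ±100 the full control effect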)
Glucocorticoid receptor (Homo sapiens), sequence (P04150 whole entry, looked up): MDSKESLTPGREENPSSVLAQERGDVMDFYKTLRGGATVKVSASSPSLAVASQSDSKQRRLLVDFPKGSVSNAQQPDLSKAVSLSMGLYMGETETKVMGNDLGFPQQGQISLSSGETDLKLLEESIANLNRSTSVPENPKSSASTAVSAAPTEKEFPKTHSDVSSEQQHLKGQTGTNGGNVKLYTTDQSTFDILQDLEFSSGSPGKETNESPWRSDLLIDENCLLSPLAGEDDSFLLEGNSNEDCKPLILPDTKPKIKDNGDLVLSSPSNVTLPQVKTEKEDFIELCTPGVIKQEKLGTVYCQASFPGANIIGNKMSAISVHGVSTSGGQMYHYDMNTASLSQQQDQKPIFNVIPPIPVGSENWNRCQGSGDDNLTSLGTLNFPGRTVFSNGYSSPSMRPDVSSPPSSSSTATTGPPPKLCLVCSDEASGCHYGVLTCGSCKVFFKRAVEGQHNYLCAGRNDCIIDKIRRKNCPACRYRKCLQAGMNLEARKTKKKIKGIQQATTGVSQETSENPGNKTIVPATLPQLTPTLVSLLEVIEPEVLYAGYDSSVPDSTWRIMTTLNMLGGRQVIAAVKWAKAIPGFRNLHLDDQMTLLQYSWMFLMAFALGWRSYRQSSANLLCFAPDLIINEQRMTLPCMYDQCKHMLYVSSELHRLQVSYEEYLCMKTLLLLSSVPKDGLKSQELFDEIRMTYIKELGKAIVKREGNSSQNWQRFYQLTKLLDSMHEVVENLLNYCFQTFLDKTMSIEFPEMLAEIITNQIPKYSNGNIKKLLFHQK
How it was run: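 Antagonist-mode qHTS: compound titrations added to GRE-bla HeLa cells, then dexamethasone 2 nM final; 18 h, 37 C. CCF4 FRET fluorescence normalized to dexamethasone and DMSO; IC50 from Hill fit.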

[4] = target: Peroxisome proliferator-activated receptor delta (Homo sapiens) (UniProt Q03181); assay: qHTS assay for small molecule antagonists of peroxisome proliferator-activated receptor delta signaling (AID 588535; active means well fitted inhibition curve with a large enough effect in the signal ratio, with a control signal flat, not every such curve was filed as active; the % refers to the signal ratio)
Peroxisome proliferator-activated receptor delta (Homo sapiens), sequence (Q03181 whole entry, looked up): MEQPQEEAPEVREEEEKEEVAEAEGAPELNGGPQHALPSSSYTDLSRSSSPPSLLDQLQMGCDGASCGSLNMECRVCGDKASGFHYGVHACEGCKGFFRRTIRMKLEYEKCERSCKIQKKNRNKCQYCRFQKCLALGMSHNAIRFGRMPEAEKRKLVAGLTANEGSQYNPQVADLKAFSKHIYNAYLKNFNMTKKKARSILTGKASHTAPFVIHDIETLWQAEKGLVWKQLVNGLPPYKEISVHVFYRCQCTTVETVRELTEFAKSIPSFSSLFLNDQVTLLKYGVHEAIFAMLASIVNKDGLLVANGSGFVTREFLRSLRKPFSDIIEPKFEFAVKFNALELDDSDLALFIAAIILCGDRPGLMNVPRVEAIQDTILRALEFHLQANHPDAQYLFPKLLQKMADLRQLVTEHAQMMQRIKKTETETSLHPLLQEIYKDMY
How it was run: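 Beta-lactamase reporter read-out (405 nm excitation, 460/530 nm emission) after CCF4 loading for 2 hrs at RT. HEK293T PPAR-delta-UAS-bla cells, 2% charcoal/dextran FBS, compounds for 18 hrs at 37 C. Hill fit gave IC50 and efficacy.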

[5] = target: Peroxisome proliferator-activated receptor gamma (Homo sapiens) (UniProt P37231); assay: qHTS assay for small molecule antagonists of peroxisome proliferator-activated receptor gamma signaling (AID 588537; active means well fitted inhibition curve with a large enough effect in the signal ratio, with a control signal flat, not every such curve was filed as active; the % refers to the signal ratio;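 further: reporter cells co-stimulated with 50 nM rosiglitazone agonist during compound treatment; % of control where 0% means no effect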)
Peroxisome proliferator-activated receptor gamma (Homo sapiens), sequence (P37231 whole entry, looked up): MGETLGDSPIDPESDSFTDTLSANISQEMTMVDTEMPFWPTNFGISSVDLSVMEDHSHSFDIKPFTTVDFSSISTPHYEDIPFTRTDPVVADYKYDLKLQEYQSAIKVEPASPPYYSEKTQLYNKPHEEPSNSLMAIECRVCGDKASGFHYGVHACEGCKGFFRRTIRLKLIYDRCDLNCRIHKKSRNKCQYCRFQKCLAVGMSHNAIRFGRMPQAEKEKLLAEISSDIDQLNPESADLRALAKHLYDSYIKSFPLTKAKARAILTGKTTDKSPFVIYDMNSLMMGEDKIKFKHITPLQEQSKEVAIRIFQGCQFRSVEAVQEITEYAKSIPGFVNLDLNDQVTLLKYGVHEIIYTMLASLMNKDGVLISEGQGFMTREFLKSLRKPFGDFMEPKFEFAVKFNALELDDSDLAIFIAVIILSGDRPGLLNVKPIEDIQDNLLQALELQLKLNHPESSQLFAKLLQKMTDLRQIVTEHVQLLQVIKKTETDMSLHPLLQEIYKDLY
How it was run: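 Read-out: CCF4 fluorescence (ex 405, em 460/530 nm) after 2 h at RT. Cells were HEK293 carrying a UAS-bla reporter and treated 16 h at 37 C with compound plus rosiglitazone (50 nM final). Normalized to rosiglitazone and DMSO.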

[6] = target: Vitamin D3 receptor (Homo sapiens) (UniProt P11473); assay: qHTS assay for small molecule agonists of vitamin D receptor signaling (AID 588543);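 further: 0% = DMSO basal and 100% = reference agonist control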
Vitamin D3 receptor (Homo sapiens), sequence (P11473 whole entry, looked up): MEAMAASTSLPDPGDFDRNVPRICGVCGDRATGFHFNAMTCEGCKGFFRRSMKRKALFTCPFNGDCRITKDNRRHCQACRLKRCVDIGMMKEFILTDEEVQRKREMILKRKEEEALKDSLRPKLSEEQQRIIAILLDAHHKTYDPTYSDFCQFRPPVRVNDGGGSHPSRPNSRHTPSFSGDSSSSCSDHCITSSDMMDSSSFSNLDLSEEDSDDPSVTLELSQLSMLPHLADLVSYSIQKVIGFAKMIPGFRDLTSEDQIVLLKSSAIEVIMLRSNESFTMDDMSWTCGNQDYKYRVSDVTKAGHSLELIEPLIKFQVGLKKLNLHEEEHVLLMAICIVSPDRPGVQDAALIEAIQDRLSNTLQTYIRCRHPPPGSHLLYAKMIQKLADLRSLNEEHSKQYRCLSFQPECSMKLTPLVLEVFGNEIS
How it was run: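 Agonist-mode beta-lactamase reporter: HEK293T VDR-UAS-bla cells in charcoal-stripped 2% FBS, compound series 16 h 37 C, CCF4 2 h RT. EC50 from Hill fit, scaled against DMSO and 50 nM calcitriol control.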

[7] = qHTS assay for small molecule agonists of the antioxidant response element (ARE) signaling pathway (AID 651741; active means well fitted activation curve with a large enough effect in the signal ratio; the % refers to the signal ratio; further: potency means the concentration at half of the fitted maximal effect; on activation: % of control where 0% means no effect)
How it was run: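 HepG2 ARE-bla reporter cells, 2,000/well; 5 h settle at 37 C/5% CO2; compound pin transfer (23 nL, DMSO); 16 h at 37 C; LiveBLAzer B/G FRET substrate, 2 h RT; fluorescence intensity read.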

[8] = qHTS assay for small molecule activators of the p53 signaling pathway (AID 651743; active means well fitted activation curve with a large enough effect in the signal ratio, not every such curve was filed as active; the % refers to the signal ratio; further: series mostly up to about 92 µM; % of control where 0% means no effect); settings: HCT-116 p53RE-bla, beta-lactamase FRET ratio, 16 h; activation: stronger effect = higher value
How it was run: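 Reporter: beta-lactamase driven by p53 response elements, stably integrated in HCT-116 cells. Cells seeded at 4,000/well, 5 h preincubation, compound (DMSO) 16 h at 37 C; B/G FRET substrate 2 h RT; fluorescence intensity read.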

[9] = target: Cytochrome P450 3A4 (Homo sapiens) (UniProt P08684); assay: qHTS Assay for Activators of Cytochrome P450 3A4 (AID 885; active means well fitted curve in the direction sought with a large enough effect; an effect the other way counts as inactive or inconclusive; further: nearly all actives have a fitted effect of over 65% in size)
Cytochrome P450 3A4 (Homo sapiens), sequence (P08684 whole entry, looked up): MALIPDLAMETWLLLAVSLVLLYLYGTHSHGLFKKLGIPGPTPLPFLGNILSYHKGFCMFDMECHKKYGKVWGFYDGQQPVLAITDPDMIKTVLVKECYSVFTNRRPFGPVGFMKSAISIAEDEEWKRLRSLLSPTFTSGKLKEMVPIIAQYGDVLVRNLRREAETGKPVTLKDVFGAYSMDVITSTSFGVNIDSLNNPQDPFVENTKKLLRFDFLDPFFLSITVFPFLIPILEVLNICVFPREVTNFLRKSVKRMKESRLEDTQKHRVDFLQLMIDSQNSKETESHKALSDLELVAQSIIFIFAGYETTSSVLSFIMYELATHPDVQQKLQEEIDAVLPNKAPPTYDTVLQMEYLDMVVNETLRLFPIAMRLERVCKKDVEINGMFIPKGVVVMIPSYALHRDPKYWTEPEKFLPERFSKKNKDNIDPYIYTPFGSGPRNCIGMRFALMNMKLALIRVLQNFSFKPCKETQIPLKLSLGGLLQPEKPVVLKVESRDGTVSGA
How it was run: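 Human CYP3A4 dealkylates Luciferin-PPXE to luciferin, which luciferase detection converts to light. Substrate was at its KM (25uM), buffer 200mM KPO4, reaction 60 min at RT.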

[10] = target: DNA dC->dU-editing enzyme APOBEC-3G (Homo sapiens) (UniProt Q9HC16); assay: qHTS for inhibitors of Vif-A3G interactions: Validation (AID 588379; active means well fitted curve in the direction sought with a large enough effect; an effect the other way counts as inactive or inconclusive; further: 0% is about no effect)
DNA dC->dU-editing enzyme APOBEC-3G (Homo sapiens), sequence (Q9HC16 whole entry, looked up): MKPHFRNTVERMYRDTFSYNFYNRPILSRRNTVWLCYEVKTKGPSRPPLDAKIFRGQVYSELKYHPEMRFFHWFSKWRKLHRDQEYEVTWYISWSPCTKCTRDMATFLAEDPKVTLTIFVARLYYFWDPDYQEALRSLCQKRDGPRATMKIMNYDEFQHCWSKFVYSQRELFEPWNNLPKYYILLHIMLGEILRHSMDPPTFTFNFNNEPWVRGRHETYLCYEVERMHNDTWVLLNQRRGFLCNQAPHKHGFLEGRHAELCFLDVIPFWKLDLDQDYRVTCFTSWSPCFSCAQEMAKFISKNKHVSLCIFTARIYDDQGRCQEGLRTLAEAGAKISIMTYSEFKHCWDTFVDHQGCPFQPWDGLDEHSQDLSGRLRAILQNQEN
How it was run: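 Yellow fluorescence (Ex 488, Em 500-530) of Vif-coexpressing HeLa A3G-eYFP cells, scanned by Acumen cytometer, reports blocked A3G degradation. Cells plated at 700/well overnight at 37 deg C before compound addition, then a further overnight compound incubation at 37 deg C.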

[11] = target: Bile acid receptor (Homo sapiens) (UniProt Q96RI1); assay: qHTS assay for small molecule antagonists of farnesoid X receptor signaling (AID 588526); further: on the % scale 0 is the no-effect control and ±100 the full control effect
Bile acid receptor (Homo sapiens), sequence (Q96RI1 whole entry, looked up): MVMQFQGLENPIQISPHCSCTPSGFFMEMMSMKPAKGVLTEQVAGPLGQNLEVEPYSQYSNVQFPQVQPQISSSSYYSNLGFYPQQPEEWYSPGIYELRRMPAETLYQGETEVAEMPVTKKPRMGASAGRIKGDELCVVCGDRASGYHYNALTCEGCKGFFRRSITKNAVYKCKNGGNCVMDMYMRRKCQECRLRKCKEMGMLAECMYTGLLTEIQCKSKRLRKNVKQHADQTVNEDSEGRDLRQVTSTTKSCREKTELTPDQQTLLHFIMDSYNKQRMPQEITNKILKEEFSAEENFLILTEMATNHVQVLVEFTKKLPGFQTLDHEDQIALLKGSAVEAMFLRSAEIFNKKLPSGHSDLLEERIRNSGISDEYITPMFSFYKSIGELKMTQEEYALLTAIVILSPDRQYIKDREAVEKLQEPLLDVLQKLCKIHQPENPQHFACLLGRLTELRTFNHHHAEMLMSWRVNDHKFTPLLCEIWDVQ
How it was run: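 Antagonist mode: titrated compounds tested against chenodeoxycholic acid stimulation (normalized to 50 uM CDCA and DMSO) in GeneBLAzer HEK293T cells for 16 h. Beta-lactamase read by CCF4 fluorescence; IC50 from Hill fits.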

[12] = qHTS assay for small molecule agonists of the antioxidant response element (ARE) signaling pathway measured by Nrf2-dependant transcriptional activity (AID 720636; active means well fitted curve in the direction sought with a large enough effect in the repeat runs; an effect the other way counts as inactive or inconclusive; further: potency means the concentration at half of the fitted maximal effect; on activation: % of control where 0% means no effect)
How it was run: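 ARE-luc HepG2 cells carrying an Nrf2-responsive luciferase reporter, in medium with 1% dialyzed FBS, exposed to compound for 16 hr at 37 C, 5% CO2. Luminescence read 30 min after ONE-Glo addition.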

CCCCCCCCCC(C)=O
inactive: activation [1] -3.13% | outcome [2] | Potency [3] | Potency [4] | Potency [5] | outcome [6] | Potency [7] | activation [8] -2.23%

COc1cc(/C=C/C(=O)c2cccs2)cc(OC)c1OC
inactive: Potency [9] | Potency [10]

O=C1CCCC/C=C/CCCCCCCCCO1
inactive: activation [1] 0.71% | outcome [2] | Potency [11] | Potency [3] | Potency [4] | Potency [5] | Potency [7] | activation [8] 0.177% | Potency [12]

Cn1c(=O)[nH]c(=O)n(C2CCC(O)CC2)c1=O (centres undefined)
inactive: activation [1] 1.63% | outcome [2] | Potency [11] | Potency [3] | Potency [4] | Potency [5] | outcome [6] | activation [8] 2.9% | Potency [12]

CCCCOC(=O)c1ccccc1
inactive: activation [1] 0.383% | outcome [2] | Potency [3] | Potency [4] | Potency [5] | outcome [6] | Potency [7] | Potency [12]

C[Si](Cl)(Cl)c1ccccc1
inactive: activation [1] 5.21% | outcome [2] | Potency [11] | Potency [4] | outcome [6] | activation [8] -1.52% | Potency [12]

COc1cc2c(Cc3c4c5c(cc(OC)c(OC)c5c5c(OC)c(OC)ccc35)CCN4C)c3c4c(cc(OC)c(OC)c4c2cc1OC)CCN3C
inactive: Potency [9] | Potency [10]

Cc1ccc(N=Nc2c(O)ccc3ccccc23)c(C)c1
active: Potency [7] 7.7 µM | Potency [12] 10.9 µM
inactive: activation [1] -2.14% | outcome [2] | Potency [11] | Potency [4] | Potency [5] | outcome [6]

CCCCCCCOC(=O)c1ccccc1C(=O)OCCCCCCC
inactive: activation [1] -1.72% | outcome [2] | Potency [11] | Potency [3] | Potency [4] | outcome [6] | activation [8] -3.71% | Potency [12]

CC1(C)CC(NCCCCCCNC2CC(C)(C)NC(C)(C)C2)CC(C)(C)N1
inactive: activation [1] 6.67% | outcome [2] | Potency [11] | Potency [3] | Potency [5] | outcome [6] | activation [8] -1.03% | Potency [12]

Cc1cc(=O)cc2oc3cc(N)c(-c4c(C)cc(O)cc4O)c(C)c3nc1-2
inactive: Potency [9] | Potency [10]

CC(Cl)(Cl)C(=O)OCCOc1cc(Cl)c(Cl)cc1Cl
inactive: activation [1] 2.7% | outcome [2] | Potency [11] | Potency [3] | Potency [4] | Potency [5] | outcome [6]

CC(C)Cc1c(C(=O)O)c(C(F)F)nc(C(F)(F)F)c1C1=NCCS1
inactive: activation [1] -2.77% | outcome [2] | Potency [11] | Potency [3] | Potency [4] | Potency [5] | outcome [6] | Potency [7] | activation [8] -1.35%

CCCCCCCCCCCCCCCCCC(N)=O
inactive: activation [1] 5.45% | outcome [2] | Potency [11] | Potency [4] | Potency [5] | outcome [6] | activation [8] 0.913%

C[Si](Cl)(Cl)[Si](C)(Cl)Cl
inactive: activation [1] 0.564% | outcome [2] | Potency [11] | Potency [3] | Potency [4] | Potency [5] | outcome [6] | activation [8] 0.0231% | Potency [12]

CCCCOC(=O)/C=C\C(=O)OCCCC
inactive: Potency [11] | activation [8] 5.06% | Potency [12]

CC(C)c1ccc2cc(C(C)C)ccc2c1
inactive: activation [1] -3.98% | outcome [2] | Potency [5] | outcome [6]

Nc1c(N=Nc2ccc(S(=O)(=O)CCOS(=O)(=O)O)cc2)c(S(=O)(=O)O)cc2cc(S(=O)(=O)O)c(N=Nc3ccc(S(=O)(=O)CCOS(=O)(=O)O)cc3)c(O)c12
inactive: activation [1] 7.7% | Potency [11] | Potency [4] | outcome [6] | activation [8] -4.94%
active: Potency [7] 30.6 µM

CCCCCC1CCC(=O)O1 (centres undefined)
inactive: Potency [11] | Potency [3] | Potency [4] | outcome [6] | activation [8] 0.985%

C=C(C)C(=O)OCCOC(=O)C(=C)C
inactive: outcome [2] | Potency [4] | Potency [5] | outcome [6] | activation [8] -1.01% | Potency [12]

O=C(O)CCCCCCCCCCC(=O)O
inactive: Potency [11] | Potency [3] | Potency [4] | Potency [7] | Potency [12]

C=C[Si](OCCOC)(OCCOC)OCCOC
inactive: Potency [11] | Potency [4] | Potency [7] | activation [8] -3.03%

CCSC(=O)N(CC(C)C)CC(C)C
inactive: activation [1] 3.31% | outcome [2] | Potency [4] | outcome [6] | Potency [7] | activation [8] -3.92% | Potency [12]

O=C(O)c1ccc(C(=O)O)c(C(=O)O)c1
inactive: activation [1] -3.3% | outcome [2] | Potency [4] | Potency [5] | Potency [12]

COC(=O)c1cccc(C(=O)OC)c1
inactive: activation [1] -4.83% | outcome [2] | Potency [4] | Potency [5] | outcome [6] | activation [8] 2.13% | Potency [12]

CC(C)C(=O)OCC(C)(C)C(O)C(C)C (centres undefined)
inactive: Potency [11] | Potency [3] | Potency [4] | Potency [5] | outcome [6] | Potency [7] | activation [8] -2.18% | Potency [12]

CCCCCCCCCCCCCCC(=O)OC
inactive: outcome [2] | Potency [11] | Potency [3] | Potency [4] | Potency [5] | outcome [6] | Potency [7]

CCCCCCCCCCCCCc1ccccc1
inactive: Potency [11] | Potency [3] | Potency [4] | Potency [5] | outcome [6] | Potency [7] | activation [8] 1.08% | Potency [12]

CC(C)OC(=O)c1ccccc1C(=O)OC(C)C
inactive: Potency [11] | Potency [3] | Potency [5] | outcome [6] | Potency [12]

CCOC(=O)C1=NN(c2ccc(Cl)cc2Cl)C(C)(C(=O)OCC)C1 (centres undefined)
inactive: activation [1] -14.3% | outcome [2] | Potency [3] | Potency [7] | activation [8] -4.17% | Potency [12]
